# Test results taken from PubChem BioAssay (Tox21).
# Results filed as inconclusive are left out. A call without a number means that no potency is given here. Active and inactive are the calls of the source. Unless noted, the call rests on the fitted dose curve; in most records, active means well fitted curve in the direction sought with a large enough effect in the repeat runs; inconclusive means weak or mixed curves; inactive means no such curve, though single readings can be large; an effect the other way counts as inactive or inconclusive.
# Columns and labels:
# [1] = A CellTox Green Cytotoxicity Assay to monitor cytotoxicity in HEK293 cells - 32 hour (AID 1224881); further: nearly all actives have a fitted effect of over 40% in size; further: potency means the concentration at half of the fitted maximal effect
# Summary of the method: (§1)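 Homogeneous no-lysis format: HEK293 cell suspension mixed with CellTox Green reagent, seeded, incubated 5 h at 37 C/5% CO2, then dosed by pintool with compound in DMSO.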
# [2] = A CellTox Green Cytotoxicity Assay to monitor cytotoxicity in HepG2 cells - 0 hour (AID 1224882); further: nearly all actives have a fitted effect of over 35% in size; further: potency means the concentration at half of the fitted maximal effect
# Summary of the method: (§2)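 Fluorescent DNA-binding dye, 600 HepG2 cells/well, 5 h preincubation then compound in DMSO; same plates read at 0–40 h, 37 C.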
# [3] = A CellTox Green Cytotoxicity Assay to monitor cytotoxicity in HepG2 cells - 32 hour (AID 1224883); further: nearly all actives have a fitted effect of over 50% in size; further: potency means the concentration at half of the fitted maximal effect
# Summary of the method: as §2
# [4] = A CellTox Green Cytotoxicity Assay to monitor cytotoxicity in HEK293 cells - 8 hour (AID 1224884); further: nearly all actives have a fitted effect of over 35% in size; further: potency means the concentration at half of the fitted maximal effect
# Summary of the method: as §1
# [5] = qHTS RealTime-Glo MT Cell Viability Assay in HepG2 cells - 16 hour (AID 1224885); further: nearly all actives have a fitted effect of over 50% in size; further: potency means the concentration at half of the fitted maximal effect
# Summary of the method: (§3)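 qHTS, HepG2, 600 cells/well, RealTime-Glo (NanoLuc + prosubstrate) added with cells; 5 h preincubation; DMSO compound addition; 37 C; luminescence at 0/8/16/24/32/40 h.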
# [6] = qHTS RealTime-Glo MT Cell Viability Assay in HEK293 cells - 24 hour (AID 1224886); further: nearly all actives have a fitted effect of over 50% in size; further: potency means the concentration at half of the fitted maximal effect
# Summary of the method: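 Assay medium contained NanoLuc luciferase plus cell-permeant prosubstrate, added with HEK293 cells at 600 cells/well. After 5 h at 37 C/5% CO2 compounds were added; plates stayed at 37 C for 40 h with serial luminescence reads.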
# [7] = qHTS RealTime-Glo MT Cell Viability Assay in HEK293 cells - 8 hour (AID 1224887); further: nearly all actives have a fitted effect of over 50% in size; further: potency means the concentration at half of the fitted maximal effect
# Summary of the method: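 Measured as luminescence from the same continuously cultured HEK293 wells at successive time points (0, 8, 16, 24, 32, 40 h) after compound addition. Reagent present from seeding; dosing at 5 h; incubation 37 C.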
# [8] = A CellTox Green Cytotoxicity Assay to monitor cytotoxicity in HEK293 cells - 16 hour (AID 1224888); further: nearly all actives have a fitted effect of over 35% in size; further: potency means the concentration at half of the fitted maximal effect
# Summary of the method: as §1
# [9] = qHTS RealTime-Glo MT Cell Viability Assay in HepG2 cells - 0 hour (AID 1224889); further: nearly all actives have a fitted effect of over 50% in size
# Summary of the method: as §3
# [10] = A CellTox Green Cytotoxicity Assay to monitor cytotoxicity in HepG2 cells - 8 hour (AID 1224890); further: nearly all actives have a fitted effect of over 45% in size; further: potency means the concentration at half of the fitted maximal effect
# Summary of the method: as §2
# [11] = qHTS assay to identify small molecule antagonists of the estrogen receptor alpha (ER-alpha) signaling pathway using the BG1 cell line in the presence of 0.1 nM 17-beta-estradiol - cell viability counter screen (AID 1259241); further: nearly all actives have a fitted effect of over 40% in size
# Summary of the method: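 VM7Luc4E2, 4,000 cells/well, phenol red-free medium + 10% charcoal-stripped FBS; 24 hr plating; cpd + 0.1 nM E2 final, 22 hr 37C/5% CO2; CellTiter-Fluor 30 min, fluorescence.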
# [12] = qHTS assay to identify small molecule antagonists of the androgen receptor (AR) signaling pathway using the MDA cell line in the presence of 0.5 nM R1881 - cell viability counter screen (AID 1259242); further: nearly all actives have a fitted effect of over 45% in size; further: potency means the concentration at half of the fitted maximal effect
# Summary of the method: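 Human breast carcinoma MDA-kb2 cells, cultured without CO2, receive compounds alongside 0.5 nM (final) R1881 agonist. After 16 hr at 37C, viability is taken as live-cell protease signal.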
# [13] = qHTS assay to identify small molecule HDAC inhibitors (AID 1259364); further: potency means the concentration at half of the fitted maximal effect;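 further: wild-type HCT-116 cells with endogenous class I/II HDAC activity; nearly all actives have a fitted effect of over 45% in size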
# Summary of the method: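 After a 2 hr compound incubation (37C, 5% CO2), HCT-116 cells seeded at 1,500/well the day before received HDAC-Glo reagent; signal read as luminescence after 30 min at room temperature.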
# [14] = qHTS assay to identify small molecule HDAC inhibitors - cell viability counter screen (AID 1259365)
# Summary of the method: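 Luminescence from CellTiter-Glo, developed 30min at room temperature, reports viability of wild-type HCT-116 cells treated 2hr with compounds at 37 C and 5% CO2 after overnight plating.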
# [15] = qHTS assay to identify small molecule agonists of the sonic hedgehog signaling (Shh) pathway - cell viability counter screen (AID 1259366); further: nearly all actives have a fitted effect of over 50% in size; further: potency means the concentration at half of the fitted maximal effect
# Summary of the method: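 Cytotoxicity counter screen run in the same wells as the Shh reporter assay. NIH/3T3 cells carrying a Gli1 response element–driven luciferase were treated with DMSO-dissolved compounds for 24hr, and live-cell protease activity was measured with CellTiter-Fluor.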
# [16] = qHTS assay to identify small molecule antagonists of the sonic hedgehog signaling (Shh) pathway - cell viability counter screen (AID 1259367); further: nearly all actives have a fitted effect of over 55% in size; further: potency means the concentration at half of the fitted maximal effect
# Summary of the method: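 Tox21 library chemicals were tested on a Gli1-Luc NIH/3T3 clone (2,000 cells/well) stimulated by conditioned medium; viability was quantified as fluorescence from CellTiter-Fluor reagent added at 23 hr.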
# [17] = qHTS assay to identify small molecule agonists of the sonic hedgehog signaling (Shh) pathway (AID 1259368; calls by dose curve;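 further: NIH/3T3-derived 3T3Gli1-Luc cells carrying a stable Gli1-driven firefly luciferase reporter; series mostly up to about 92 µM; nearly all actives have a fitted effect of over 15% in size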)
# Summary of the method: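 Stable NIH/3T3 Gli1-Luc reporter clone; 24 hr cpd exposure after a 4 hr settling period; luminescence endpoint.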
# [18] = target: Estrogen receptor (Homo sapiens) (UniProt P03372); assay: qHTS assay to identify small molecule antagonists of the estrogen receptor alpha (ER-alpha) signaling pathway using the BG1 cell line in the presence of 0.1 nM 17-beta-estradiol (AID 1259244); further: nearly all actives have a fitted effect of over 50% in size; further: potency means the concentration at half of the fitted maximal effect
# Summary of the method: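 Seeding of stripped-serum-adapted VM7Luc4E2 cells, 24 h attachment, compound transfer, then 0.1 nM final 17beta-estradiol; after 22 h incubation, ONE-Glo reagent and luminescence reading.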
# [19] = target: Androgen receptor (Homo sapiens) (UniProt P10275); assay: qHTS assay to identify small molecule antagonists of the androgen receptor (AR) signaling pathway using the MDA cell line in the presence of 0.5 nM R1881 (AID 1259243); further: nearly all actives have a fitted effect of over 50% in size; further: potency means the concentration at half of the fitted maximal effect
# Summary of the method: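 Cells: MDA-kb2 (MMTV-luc). Stimulus: 0.5 nM R1881. Time: 16 hr, 37C, no CO2. Detection: ONE-Glo luminescence after 30 min at RT.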
# [20] = qHTS assay to identify small molecule phospholipidosis (PLD) inducers (AID 1259344; active means well fitted curve in the direction sought with a large enough effect; an effect the other way counts as inactive or inconclusive)
# Summary of the method: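 Image-based: LipidTOX Red pit count/intensity per well and per cell; HepG2, 24 h compound at 37 C, PFA fixation, Hoechst counterstain.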
# Chain of Estrogen receptor (Homo sapiens) (P03372 whole entry, looked up): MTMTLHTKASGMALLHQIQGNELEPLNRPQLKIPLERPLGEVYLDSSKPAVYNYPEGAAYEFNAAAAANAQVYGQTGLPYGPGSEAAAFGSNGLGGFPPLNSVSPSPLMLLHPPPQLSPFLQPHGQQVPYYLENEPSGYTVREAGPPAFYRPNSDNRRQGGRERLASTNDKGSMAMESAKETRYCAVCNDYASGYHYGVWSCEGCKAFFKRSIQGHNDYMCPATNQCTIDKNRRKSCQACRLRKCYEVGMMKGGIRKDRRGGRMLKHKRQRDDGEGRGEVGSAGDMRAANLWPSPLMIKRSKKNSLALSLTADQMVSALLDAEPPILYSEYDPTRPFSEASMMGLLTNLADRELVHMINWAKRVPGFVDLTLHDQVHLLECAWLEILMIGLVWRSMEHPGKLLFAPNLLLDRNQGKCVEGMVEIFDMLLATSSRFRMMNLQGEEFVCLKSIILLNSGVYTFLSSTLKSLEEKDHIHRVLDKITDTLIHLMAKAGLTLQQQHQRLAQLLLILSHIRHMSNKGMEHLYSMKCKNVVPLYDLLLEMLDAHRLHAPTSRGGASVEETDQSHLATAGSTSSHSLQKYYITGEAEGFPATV
# Chain of Androgen receptor (Homo sapiens) (P10275 whole entry, looked up): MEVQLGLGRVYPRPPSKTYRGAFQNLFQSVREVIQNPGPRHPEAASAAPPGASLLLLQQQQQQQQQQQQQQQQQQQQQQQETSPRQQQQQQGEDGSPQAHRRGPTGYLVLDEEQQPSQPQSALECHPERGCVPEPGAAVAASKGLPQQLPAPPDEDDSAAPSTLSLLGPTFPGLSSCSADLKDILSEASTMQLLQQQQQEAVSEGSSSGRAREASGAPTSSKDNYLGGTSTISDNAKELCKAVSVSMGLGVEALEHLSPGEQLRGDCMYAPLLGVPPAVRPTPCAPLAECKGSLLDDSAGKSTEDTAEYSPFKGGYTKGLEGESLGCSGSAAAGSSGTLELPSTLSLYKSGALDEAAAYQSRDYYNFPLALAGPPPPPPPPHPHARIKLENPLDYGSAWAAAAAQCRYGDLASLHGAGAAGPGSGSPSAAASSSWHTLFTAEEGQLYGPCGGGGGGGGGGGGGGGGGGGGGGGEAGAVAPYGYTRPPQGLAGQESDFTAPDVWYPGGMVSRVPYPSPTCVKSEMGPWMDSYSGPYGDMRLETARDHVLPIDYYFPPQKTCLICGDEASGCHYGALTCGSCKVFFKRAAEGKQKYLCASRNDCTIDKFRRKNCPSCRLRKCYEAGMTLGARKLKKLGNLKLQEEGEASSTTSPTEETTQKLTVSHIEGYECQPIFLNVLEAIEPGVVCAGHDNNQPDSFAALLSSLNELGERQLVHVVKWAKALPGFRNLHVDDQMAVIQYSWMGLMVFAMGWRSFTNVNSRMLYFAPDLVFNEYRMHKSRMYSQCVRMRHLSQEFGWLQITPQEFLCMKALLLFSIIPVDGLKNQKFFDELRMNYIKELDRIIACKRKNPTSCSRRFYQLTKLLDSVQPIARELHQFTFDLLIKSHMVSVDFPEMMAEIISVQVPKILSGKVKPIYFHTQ
Compound,Potency [1],Potency [2],Potency [3],Potency [4],Potency [5],Potency [6],Potency [7],Potency [8],Potency [9],Potency [10],Potency [11],Potency [12],Potency [13],Potency [14],Potency [15],Potency [16],Potency [17],Potency [18],Potency [19],Potency [20]
O=C(O)c1c(Cl)cccc1Cl,inactive,inactive,inactive,inactive,inactive,inactive,inactive,inactive,inactive,inactive,inactive,inactive,inactive,inactive,inactive,inactive,inactive,–,–,–
c1ccc(CSCc2ccccc2)cc1,inactive,inactive,inactive,inactive,inactive,inactive,inactive,inactive,inactive,inactive,inactive,inactive,24.3 µM (active),inactive,inactive,inactive,inactive,–,–,–
Cc1cccc(S(=O)(=O)O)c1C,inactive,inactive,inactive,inactive,inactive,inactive,inactive,inactive,inactive,inactive,inactive,inactive,inactive,inactive,inactive,inactive,inactive,inactive,–,–
COC(=O)C1=C(C)NC(C)=C(C(=O)OCCc2ccc(N3CCN(C(c4ccccc4)c4ccccc4)CC3)cc2)C1c1cccc([N+](=O)[O-])c1 (stereo unspecified),inactive,inactive,inactive,inactive,inactive,inactive,inactive,inactive,inactive,inactive,inactive,inactive,inactive,inactive,inactive,inactive,inactive,inactive,inactive,–
CC[C@@]1(O)C(=O)OCc2c1cc1n(c2=O)Cc2cc3c(CN(C)C)c(O)ccc3nc2-1,23.9 µM (active),23.9 µM (active),8.49 µM (active),26.8 µM (active),inactive,0.0849 µM (active),inactive,26.8 µM (active),inactive,23.9 µM (active),–,–,–,inactive,–,–,inactive,1.88 µM (active),–,inactive
CCCCCCCC/C=C/CCCCCCCC1=NCCN1CCO,24.5 µM (active),inactive,13.8 µM (active),49 µM (active),24.5 µM (active),19.5 µM (active),43.6 µM (active),34.7 µM (active),inactive,49 µM (active),inactive,–,inactive,inactive,–,–,–,–,–,–
CC[C@H]1O[C@]2(CC[C@@H]1C)C[C@@H]1C[C@@H](C/C=C(\C)C[C@@H](C)/C=C/C=C3\CO[C@@H]4[C@H](O)C(C)=C[C@@H](C(=O)O1)[C@]34O)O2,48.5 µM (active),inactive,27.3 µM (active),inactive,43.3 µM (active),34.4 µM (active),43.3 µM (active),48.5 µM (active),inactive,48.5 µM (active),inactive,–,inactive,inactive,–,inactive,inactive,–,–,–
CCCCCCCCNC(C)C(O)c1ccc(SC(C)C)cc1 (stereo unspecified),16.9 µM (active),inactive,16.9 µM (active),21.3 µM (active),15.1 µM (active),9.52 µM (active),10.7 µM (active),19 µM (active),–,21.3 µM (active),–,23.7 µM (active),inactive,–,16.8 µM (active),–,inactive,29.8 µM (active),23.7 µM (active),inactive
CN(C)[C@@H]1C(=O)C(C(N)=O)=C(O)[C@@]2(O)C(=O)C3=C(O)c4c(O)ccc(Cl)c4[C@@H](O)[C@H]3C[C@@H]12,inactive,inactive,inactive,inactive,inactive,inactive,inactive,inactive,inactive,inactive,inactive,–,inactive,inactive,–,inactive,inactive,–,–,inactive
Cc1oc(-c2ccccc2)nc1CCC(=O)c1ccc(CC2SC(=O)NC2=O)cc1 (stereo unspecified),inactive,inactive,inactive,inactive,inactive,inactive,inactive,inactive,inactive,inactive,inactive,–,inactive,inactive,–,–,inactive,–,–,–
CO[Si](CCCNc1ccccc1)(OC)OC,inactive,inactive,inactive,inactive,inactive,inactive,inactive,inactive,inactive,inactive,inactive,inactive,inactive,inactive,–,inactive,–,–,–,–
Clc1ccc(C(Cn2ccnc2)OCc2ccc(Sc3ccccc3)cc2)c(Cl)c1 (stereo unspecified),inactive,inactive,inactive,inactive,inactive,inactive,inactive,inactive,inactive,inactive,inactive,inactive,inactive,inactive,–,inactive,inactive,inactive,–,–
N=C1N=C(N)c2cc3ccccc3cc21,54.9 µM (active),inactive,33.4 µM (active),54.9 µM (active),38.9 µM (active),24.5 µM (active),43.6 µM (active),54.9 µM (active),inactive,–,–,–,inactive,inactive,27.3 µM (active),24.3 µM (active),–,–,–,inactive
CC(C)(C)C(=O)OCOC(=O)[C@@H]1N2C(=O)[C@@H](NC(=O)[C@H](N)c3ccccc3)[C@H]2SC1(C)C,inactive,inactive,inactive,inactive,inactive,inactive,inactive,inactive,inactive,inactive,inactive,inactive,–,inactive,–,inactive,–,inactive,–,inactive
